Shiga inhibitor = A qHTS for Small Molecule Inhibitors of Shiga Toxin | AID 2315, 2010 | 290,000 tested, 9.2% active | Vero cells, Shiga toxin protein synthesis inhibition reporter | inhibition, % at 38.7 µM; in the data active = inhibition mostly above about 28%, no sharp cut-off; inactive = mostly below about 43%; also: 0% is about no effect
LASV entry inh = qHTS for Inhibitors of binding or entry into cells for Lassa Virus; 300,000 tested, 1.2% active; Lassa virus pseudotype entry inhibition, cell reporter; AID 540256, 2011; Potency, µM (top dose mostly 37.9 µM), without a hit: top-dose activity change, negative = inhibition, actives largely listed as inhibitors; calls by dose curve; tested in HEK293 cells; also: potency is read from the fitted curve at half-maximal effect; % is scaled to controls: 0 for no effect and ±100 for the full control effect; nearly all actives have a fitted effect of over 50% in size
CHX counter = Cycloheximide Counterscreen for Small Molecule Inhibitors of Shiga Toxin. AID 2314, 2010. cell reporter, cycloheximide protein synthesis inhibition counterscreen. 300,000 tested, 12% active. max response, %; in the data active = max response mostly above about 13%, no sharp cut-off; inactive = mostly below about 14%; also: read at 38.3 µM for the half of the compounds with a filed dose; 0% is about no effect
FMDV antiviral = High Throughput Screening for Foot and Mouth Disease Virus Antivirals | FMDV antiviral cell-based qHTS | Potency, µM (series often up to 57.9 µM), without a hit: at the highest dose activity change, negative = inhibition, actives largely listed as inhibitors | 410,000 tested, 1.2% active; calls by dose curve; tested in HEK293T cells; also: read-out not given here; potency is read from the fitted curve at half-maximal effect; % is scaled to controls: 0 for no effect and ±100 for the full control effect; nearly all actives have a fitted effect of over 45% in size
MARV entry inh = qHTS for inhibitors of binding or entry into cells for Marburg Virus; AID 540276, 2011; 300,000 tested, 1.8% active; Marburg virus pseudotyped entry inhibition, cell reporter; Potency, µM (doses to about 37.8 µM), inactives show top-dose activity change, negative = inhibition, most hits filed as inhibitors; calls by dose curve; tested in HEK293 cells; also: potency is read from the fitted curve at half-maximal effect; % is scaled to controls: 0 for no effect and ±100 for the full control effect
HCV inhibitor = qHTS Assay for Inhibitors of Hepatitis C Virus (HCV); Huh7.5.1 HCVcc-Cre infection, luciferase reporter, 44 h; Potency, µM (doses to about 41.8 µM), for the others: top-dose activity change, negative = inhibition, usual class: inhibitors; 340,000 tested, 3.4% active; AID 651820, 2012; active = well fitted inhibition curve with a large enough effect; inconclusive = small, poorly fitted or top-dose-only effect, or another doubt; inactive = no such curve, though single readings can be large or run the other way; also: potency is read from the fitted curve at half-maximal effect; % is scaled to controls: 0 for no effect and ±100 for the full control effect
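A cell-based infection assay in which seeded cells (1,000 per well) receive test compound after 4 h, are inoculated with HCVcc-Cre at approximately 0.5 moi, and are incubated 44 h before luminescence detection.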
* marks the source's active call; other numbers are inactive results; ? = inconclusive; . = not tested or not shown; + = active, no number; [ ] = dose if it differs, or a comment. A selection: hits, their analogues and other compounds. The true share with any hit is near 13%.

SMILES	Shiga inhibitor	LASV entry inh	CHX counter	FMDV antiviral	MARV entry inh	HCV inhibitor
CCOP(=O)(OCC)C(Nc1cccc(C(F)(F)F)c1)c1ccc(F)cc1 (stereo not given)	3	-8%	-3	-19%	?	1%
COc1ccc(OCC(=O)Nc2ccccc2OC(F)F)cc1	8	7%	9.6*	-8%	0%	?
COc1cccc2c1OC1(C)CC2NC(=O)N1c1cccc(C(=O)Nc2ccc3c(c2)OCCO3)c1 (stereo not given)	93*	-1%	33*	-25%	1%	?
COc1ccc(/C=N/NC(=O)c2cc(-c3ccccc3)nc3ccccc23)cc1O	21	-23%[46.1 µM]	11	-13%	13µM*	-13%
CC(=O)Nc1ccc(-c2csc(NCc3ccco3)n2)cc1	44*	-16%	48*	48%	?	?
CN(C)c1ccc(NC(=O)c2cccc(N3C(=O)C4C5C=CC(C5)C4C3=O)c2)cc1 (stereo not given)	144	8%	62*	7%	0%	-2%
Cc1ccc(S(=O)(=O)NNC(=O)c2csnn2)cc1	-3	22%	-6	-7%	21%	20%
CCN(CC)CCCNC(=O)c1ccc(OCC(=O)Nc2ccccc2C(F)(F)F)c(OC)c1	-5	?	5	-2%	11µM*	?
Cc1ccc(C)c(-c2nnc(NC(=O)Cc3ccc(F)cc3)o2)c1	-8	.	-1	-9%	.	?
N#C/C(=C\c1c(Cl)cccc1Cl)c1nc2ccccc2[nH]1	36	?	14*	-18%	?	-26%
C=COCCNC(=O)Nc1ccc(Cl)c(Cl)c1	54*	13%	31*	.	8%	10µM*
COC(=O)c1ccc(NC(=O)Cc2ccccc2)cc1	100*	17%	50*	57%	?	5%
COc1ccccc1C1CCN(c2ccc([N+](=O)[O-])c(OC)c2)CC1	64*	-24%	35*	9%	0%[14.2 µM]	?
CC(=O)c1cccc(-c2ccc3c(=O)[nH]c(Nc4ccccc4)cc3c2)c1	.	.	.	79%	.	-11%
COCCNCCCOc1ccc(Br)cc1Cl	-1	?	-3	9%	?	10µM*
CC1(C)CC(=O)c2cnc(NC3CC3)nc2C1	49	10%	-2	2%	26%	28%
Cc1cc(C)c2nc(SCC(=O)Nc3cc(C)on3)c(C#N)cc2c1	-4	-13%[46.1 µM]	-2	-1%	-7%[46.1 µM]	-15%
Cc1cc(CNC(=O)c2cnn(-c3nccc(-c4cc(C)sc4C)n3)c2C2CC2)on1	.	.	.	46%	.	.
C[C@@H]1CCC(=O)N(CC[C@H](Sc2ccccc2)c2ccccc2)CC1	14	.	10*	13%	.	5%
CCn1cc(/C=N/O)c(C)n1	-8	23%	-1	-2%	19%[46.1 µM]	2%
Cc1csc(NC(=O)c2cc3ccccc3o2)n1	.	.	.	-33%	.	?
CCOc1ccc(NC(=O)c2cc3cc4ccc(C)cc4nc3o2)cc1	20	0%[46.1 µM]	8	-13%	9%[46.1 µM]	.
O=C(Nc1ccc(Br)cn1)c1coc(=O)c(Br)c1	49*	4%	45*	13%	16%[46.1 µM]	3%
Oc1ccc(-c2nc3ccccc3s2)c(O)c1	92*	15%[46.1 µM]	40*	22%	?	-5%
CCN1C(=O)c2cccc3c(NC(=O)c4ccccc4)ccc1c23	-5	-25%	-3	?	3%	?
SMILES	Shiga inhibitor	LASV entry inh	CHX counter	FMDV antiviral	MARV entry inh	HCV inhibitor
Cc1cc(C(F)(F)F)n2nc(C)c(-c3ccc(Cl)cc3)c2n1	-28	-6%	-3	-16%	4%	14%
CCCCN(CCCC)CCCOC(=O)c1ccc(N)cc1	11	-24%	-4	-18%	-21%	?
COc1ccc2c(c1)C1=NN(/C(C)=C\C(C)=O)C(c3ccccc3)C1CC2 (stereo not given)	71*	13%	26*	39%	-3%	?
COc1ccc(C2/C=C\CN(C(=O)C3CCCCC3)C(Cc3ccccc3)C(=O)N2Cc2ccc(F)cc2)cc1 (stereo not given)	16	.	23	.	.	.
C=CCSc1n[nH]c(-c2ccccc2)n1	51*	11%	30*	22%	?	0%
CCC(C)(C)n1nnnc1C(C(C)C)N(Cc1cccnc1)Cc1ccco1 (stereo not given)	-5	16%[46.1 µM]	-6	-24%	?	-21%
CCC(C)(C)NC(=O)COc1ccc(OCc2ccccc2)cc1	27	-8%	16	-3%	-2%[46.1 µM]	12%
COc1ccc(/C=C/C(=O)Oc2cccc(/C=N/NC(=O)Cc3ccc(Br)cc3)c2)cc1	89*	.	49*	42%	.	-13%
Cn1cccc1C1Nc2ccccc2NC2=C1C(=O)CC(C)(C)C2 (stereo not given)	64	?	31*	4%	0%	-22%
CNC(=O)C(=O)Nc1nc(C23CC4CC(CC(C4)C2)C3)cs1	8	22%	16*	26%	20%[46.1 µM]	4%
NC(N)=NCc1cccc(I)c1	.	?	.	?	?	7.1µM*
O=C(CSCc1c(F)cccc1Cl)Nc1cccnc1	1	24%	0	15%	17%[46.1 µM]	14%
COc1cccc(-c2noc(-c3ccc(Br)o3)n2)c1	109*	.	32*	30%	?	?
Cc1cc(C(=O)N/N=C2/CC(C)CC(C)(C)C2)c(C)o1 (stereo not given)	77*	4%	31*	13%	?	3%
CC(=Nc1ccccc1)C1=C(O)CC(C)(C)CC1=O	45	-2%	22*	36%	-11%[46.1 µM]	17%
Cc1ccc(S(=O)(=O)NC(CC(N)=O)C(=O)O)cc1 (stereo not given)	14	?	2	0%	?	1%
CC(C)n1cnc2c(Nc3ccc(F)c(Cl)c3)nc(NCCO)nc21	15	.	-2	14%	.	?
CC(OC(=O)c1ccc2ncsc2c1)C(=O)N1CCCC1 (stereo not given)	0	.	0	.	.	.
Cc1ccc(/C=N\NC(=O)CC(=O)NCCc2ccccc2)cc1	-5	-12%[46.1 µM]	1	-15%	?	13%
O=C(Nc1ccc(Cl)cc1)/C(=C/c1ccc([N+](=O)[O-])cc1)c1nc2ccccc2s1	115*	.	56*	.	.	.
Cc1ccc(NC(=O)C(OC(=O)c2ccc(C=O)cc2)c2ccccc2)cc1Cl (stereo not given)	5	?	15*	29%	-10%[46.1 µM]	-7%
CC(=O)c1cc(NC(=O)c2ccccc2)c(=O)oc1C	-13	-1%	6	-8%	8%[46.1 µM]	4%
COc1cc(/C=N/NC(=O)c2cc(-c3ccccc3)nc3ccccc23)ccc1O	45*	?	23*	2%	?	-9%

Assay outcomes from PubChem.
